# The whole screen tested about 190,000 compounds, of which about 930 (0.49%) were called active.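 Rule for the calls: active = z-score of insulin promoter reporter brightness in nuclei below -3 at 5 µM, with at least 500 cells counted; inconclusive = wells with under 500 cells, flagged as toxic or sparse; inactive = the rest.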 This is one part of the list. Potency and affinity values are given separately.
# Assay: insulin promoter down-regulators in MIN6 cells, imaging, high-content screening, mouse beta cells (AID 1628)
# Settings: MIN6 insulin promoter GFP reporter, at 5 µM, stronger effect = lower value
row,Structure (SMILES),z-score
1,Cc1cccc2sc(NNC(=O)c3ccc4c(c3)OCCO4)nc12,3.4 (inactive)
2,COc1ccc(-n2c(Cc3cccn3C)nnc2SCC(=O)Nc2cccc(C)c2C)cc1,3.05 (inactive)
3,CCN(C#N)c1nc(NC(C)C)nc(NC(C)C)n1,-6.16 (active)
4,Cc1ccc(C2CC(=O)NC(SCc3ccccc3)=C2C#N)o1 (centres undefined),3.43 (inactive)
5,O=C1S/C(=C\c2ccc(N3CCOCC3)o2)C(=O)N1c1ccccc1,12.7 (inactive)
6,Cc1noc(C)c1CSCC(=O)N1CCN(c2ccc(F)cc2)CC1,-3.68 (active)
7,CC1CCC(C(C)C)C(OC(=O)C[n+]2cc(-c3ccc(Cl)cc3)n3c2CCCCC3)C1 (centres undefined),-4.3 (active)
8,c1ccc(CCn2nnnc2C(c2cccs2)N2CCN(Cc3ccc4c(c3)OCO4)CC2)cc1 (centres undefined),-4.21 (active)
9,COc1cc(C(c2sc3nc(C)nn3c2O)N2CC(C)CC(C)C2)cc(OC)c1OC (centres undefined),0.98 (inactive)
10,Cc1[nH]ccc(=O)c1OCc1c(Cl)cccc1Cl,-6.12 (active)
11,CCc1ccc2[nH]c(=O)c(CN(Cc3ccc4c(c3)OCO4)Cc3nnnn3C3CCCC3)cc2c1,-5.41 (active)
12,CC1(C)Cc2c(ccc3ccccc23)C(c2cc3ccccc3oc2=O)=N1,4.19 (inactive)
13,CCCS(=O)(=O)N1CCC(C(=O)NCCC(C)C)CC1,3.11 (inactive)
14,Cc1nn(C)cc1N1C(=O)c2cccc3c(N)ccc(c23)C1=O,5.94 (inactive)
15,CN1CCNC(=O)C1CC(=O)NCCC1=CCCCC1 (centres undefined),3.77 (inactive)
16,O=C(COC(=O)c1ccco1)Nc1ccc2c(c1)OCCO2,0.45 (inactive)
17,COC(=O)c1ccc(OCCn2cnc3ccccc3c2=O)cc1,0.57 (inactive)
18,C/C(=N\S(=O)(=O)c1ccc(C)cc1)N1CCN(S(=O)(=O)c2ccccc2)C1,3.52 (inactive)
19,O=C(COC(=O)c1ccco1)NCC1CCCO1 (centres undefined),3.04 (inactive)
20,Cc1ccn2c(-c3csc(NCc4ccco4)n3)c(C)nc2c1,-6.24 (active)
21,O=C1S/C(=C\c2ccc(N3CCOCC3)o2)C(=O)N1Cc1c(F)cccc1Cl,14.9 (inactive)
22,CC1=NNC(=O)C1CCC(=O)N/N=C/c1ccc(C)cc1 (centres undefined),3.3 (inactive)
23,c1ccc(-c2cnn3c(-c4ccccc4)c(-c4ccccc4)nc3n2)cc1,17 (inactive)
24,CCN1CCN(C(=O)c2cn(CC)c3ccc(S(=O)(=O)N(C)C)cc3c2=O)CC1,2.68 (inactive)

row,Structure (SMILES),z-score
1,COc1cccc(C2C3CN(C)CC=C3C(C#N)=C(N)C2(C#N)C#N)c1OC (centres undefined),13.7 (inactive)
2,CC(=O)N1CCc2cc(Br)cc(S(=O)(=O)CCC(=O)Nc3c(C)n(C)n(-c4ccccc4)c3=O)c21,2.32 (inactive)
3,CC(C)CC(=O)c1c[nH]c(C(=O)NCCc2ccccn2)c1,-3.63 (active)
4,COc1cccc(-n2nc(C#N)c(Cl)cc2=O)c1,-3.8 (active)
5,CCc1cc2c(N3CCN(c4nnc(CC)s4)CC3)ncnc2s1,-5.09 (active)
6,CCc1c(C(=O)NC2CCCCC2)[nH]c(C)c1C(C)=O,3.85 (inactive)
7,Cc1nn(C)c(C)c1S(=O)(=O)N(CC(=O)Nc1nccs1)c1ccc(C(C)C)cc1,3.98 (inactive)
8,CC(=O)N1CCN(Cc2nc3cc(NC(=O)c4ccccc4)ccc3n2C)CC1,3.37 (inactive)
9,O=C(CCNS(=O)(=O)c1ccc(Cl)cc1)NCc1cccs1,1.64 (inactive)
10,COc1ccc(N(CCN2C(=O)c3ccccc3C2=O)C(=O)c2cccc([N+](=O)[O-])c2)cc1,3.09 (inactive)
11,CC1(C)Cc2c(C#N)c(SCCOc3ccccc3)nc(N3CCOCC3)c2CO1,-3.51 (active)
12,CCc1cc2c(=O)n(Cc3ccco3)c(SCC(=O)N3CCCc4ccccc43)nc2s1,-3.14 (active)
13,COc1cc(/C=C(\C#N)c2nc3ccccc3o2)ccc1O,4.56 (inactive)
14,CC(C)(C)C(=O)/C=c1\s/c(=C\c2ccc(-c3ccc([N+](=O)[O-])cc3)o2)c(=O)n1CC(=O)NC(N)=O,17.1 (inactive)
15,CCn1c(SCC(=O)Nc2nc3ccc(OC)cc3s2)nc2c1c(=O)n(C)c(=O)n2C,-3.33 (active)
16,CC(C)(C)c1ccc(OCC(=O)Nc2ccc3c4c(cccc24)C(=O)NC3=O)cc1,5.3 (inactive)
17,Cc1ccc(-n2c3c(c(=O)[nH]c2=O)C(C(F)(F)F)(C(F)(F)F)NC(=O)N3)cc1,3.01 (inactive)
18,CCC(c1nnnn1Cc1ccco1)N(Cc1ccccc1OC)Cc1cc2cc(C)ccc2[nH]c1=O (centres undefined),-4.61 (active)
19,Cc1ccn2cc(-c3ccc(S(=O)(=O)N4CCOCC4)cc3)nc2c1,-0.88 (inactive)
20,O=C(CN1CCOCC1)Nc1nc(-c2ccc3c(c2)CCN3S(=O)(=O)c2ccccc2)cs1,-3.24 (active)
21,Cc1ccc2nc(C(Cl)(Cl)Cl)nc(N/N=C/c3ccncc3)c2c1,2.39 (inactive)
22,N#C/C(=C/c1ccc(O)c([N+](=O)[O-])c1)C(=O)Nc1ccccc1,1.31 (inactive)
23,COc1ccc(OCCC(=O)NC2CCCCC2)cc1,-3.45 (active)
24,CCOC(=O)COc1ccc(C(=O)NC2CCCCC2)cc1,4.25 (inactive)

row,Structure (SMILES),z-score
1,CCOC(=O)c1ccc(CSc2nnc(-c3ccncc3)n2N)cc1,3.8 (inactive)
2,Cc1ccccc1OCc1n(CC(=O)OC2CC(C)CCC2C(C)C)c2ccccc2[n+]1C (centres undefined),-5.14 (active)
3,COCCN1CN(S(=O)(=O)c2ccccc2)c2nc3ccccc3nc21,3.14 (inactive)
4,O=C(CSc1ccc2ccccc2c1)NCCc1ccc(O)c(O)c1,-3.3 (active)
5,O=C(C1CCC1)N1CCc2cc(S(=O)(=O)NCc3cccnc3)ccc21,-3.56 (active)
6,CNC(=S)Nc1ccc([N+](=O)[O-])cc1,4.22 (inactive)
7,N#Cc1c2c(c(-n3cnc4ccccc43)n3c1nc1ccccc13)CCC2,4.79 (inactive)
8,CC(C)(C)c1cc(CCC(=O)NNC(=S)NC(=O)c2ccccc2)cc(C(C)(C)C)c1O,-4.33 (active)
9,CC(=O)c1c(N2CCOCC2)[nH]c(-c2ccccc2)nc1=S,7.72 (inactive)
10,COc1ccc(NC(=O)c2sc3nc(-c4cccnc4)ccc3c2N)cc1,6.04 (inactive)
11,Clc1ccc2[nH]c3c(NCC4CCCO4)ncnc3c2c1 (centres undefined),-4.6 (active)
12,CCc1c(C)nc2ncnn2c1N1CCC(C(=O)N2CCN(c3ccc(F)cc3)CC2)CC1,-3.04 (active)
13,OC(COc1ccc2c(c1)CCC2)Cn1cnc2ccccc21 (centres undefined),-4.14 (active)
14,CCOC(=O)C(C)S(=O)(=O)c1ccc(C(F)(F)F)cn1 (centres undefined),-4.01 (active)
15,COc1cccc(N2CCN(c3ncccn3)CC2)c1,3.1 (inactive)
16,CC[n+]1c(/C=C/C=C/N(C(C)=O)c2ccccc2)sc2cc(OC)ccc21,17.2 (inactive)
17,CN(C)C(=S)N=Nc1[nH]c2ccccc2c1O,-5.59 (active)
18,CCN(CC)c1ccc(/C=C(/C#N)C(=O)NC(C)C)o1,6.43 (inactive)
19,O=C(N/N=C/c1cc(Br)ccc1O)Nc1ccccc1,-4.87 (active)
20,Cc1c(Cl)cccc1NC(=O)CN1CCN(CCN=CC2=C(O)CC(c3ccccc3)CC2=O)CC1 (centres undefined),2.18 (inactive)
21,COc1ccccc1N1CCN(Cc2nc(N)nc(Nc3ccccc3)n2)CC1,-3.17 (active)
22,CCOC(=O)c1sc2nc(CSc3ccccc3Cl)[nH]c(=O)c2c1C,1.87 (inactive)
23,CCOCCCNC(=O)c1ccc(N2CCCC2)c(NS(=O)(=O)c2ccc(C)cc2)c1,3.4 (inactive)
24,COc1ccc(C2C(C(=O)N3CCOCC3)CCC(=O)N2c2ccc(OC)cc2)cc1 (centres undefined),3.73 (inactive)

row,Structure (SMILES),z-score
1,CCCN1C(=O)/C(=C\C=C2\N(CC)c3ccccc3C2(C)C)SC1=S,17.2 (inactive)
2,CC(C)(C)c1nc2ccccc2c2nnc(SCC(=O)NCc3ccco3)n12,1.35 (inactive)
3,CCOC(=O)N1CCN(/C=C(\C#N)c2nc3ccccc3s2)CC1,3.47 (inactive)
4,O=C(O)c1cc([N+](=O)[O-])c(NCCC2=CCCCC2)c([N+](=O)[O-])c1,0.74 (inactive)
5,CN1/C(=C\C=C2/SC(=S)NC2=O)C(C)(C)c2ccccc21,13.4 (inactive)
6,Cc1nnc(SCC(=O)c2cc(C)n(-c3ccc4c(c3)OCO4)c2C)s1,-4.16 (active)
7,C(=N\Nc1nc(-c2ccccn2)nc2ccccc12)/c1ccccc1,-3.55 (active)
8,CC(C)NC(=O)N1CCN(c2ccncc2S(=O)(=O)N2CCOCC2)CC1,5.83 (inactive)
9,CC(=O)c1sc2nc(-c3cccs3)cc(C(F)(F)F)c2c1N,14.9 (inactive)
10,O=C(CCC(=O)c1ccc(F)cc1)Nc1cccc(C(F)(F)F)c1,-5.11 (active)
11,COc1ccc2c(n1)Sc1nc3ccccc3nc1N2,9.57 (inactive)
12,CCOc1ccc(N2C(N)=NC(N)=NC2(C)C)cc1,-4.31 (active)
13,COC(=O)c1ccc(C(=O)Nc2cc(Cl)ccc2Cl)cc1NC(=O)c1ccc(N(C)C)cc1,-4.37 (active)
14,CCOC(=O)c1c(C)nn(Cc2cccc(Cl)c2)c1N,-5.31 (active)
15,COc1ccc(S(=O)(=O)N2CCN(c3ncnc4c(-c5ccccc5)nsc34)CC2)cc1,-3.2 (active)
16,CCOc1ccccc1N1CC(O)=C(c2nc3ccccc3s2)C1=N,-3.91 (active)
17,O=C(CSc1oc(-c2ccco2)nc1S(=O)(=O)c1ccc(F)cc1)NCC1CCCO1 (centres undefined),0.69 (inactive)
18,COc1cc(-c2noc(C3CCCN(S(=O)(=O)c4cccc(Cl)c4)C3)n2)cc(OC)c1OC (centres undefined),-3.23 (active)
19,Fc1ccc(C2CC(c3ccco3)=NN2c2ccccc2)cc1 (centres undefined),3.51 (inactive)
20,Cc1ccc(CN=Cc2[nH]c3ccc(Br)c(Cl)c3c2O)cc1,9.43 (inactive)
21,Cc1nonc1NC(=O)CSc1nc2c(C)cccc2cc1C#N,12.5 (inactive)
22,Cc1cc(NC(=S)N(Cc2ccc(Br)cc2)Cc2ccc(C(=O)O)cc2)ccc1Cl,3.8 (inactive)

# Reference: PubChem BioAssay AID1628 (Sanford-Burnham Center for Chemical Genomics, 2009)
